In the supplement of paper PMC12282887:
± gives the standard deviation of the averaged measurements.

Key:
Experiment in all cases: promoter activity interaction Z-score (Lux/OD deviation from empty-vector control); higher = stronger promoter induction by the compound
[1] = test system: E. coli BW25113 acrABp lux reporter
Method in brief: (§1)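 E. coli BW25113, as wild type or one of three single-gene deletion strains, carried low-copy luxCDABE promoter reporters and grew in 40 µl LB Lennox in 384-well plates at 37°C, with OD600 and luminescence read every 30 min for 12 h. Each compound was run at four 1:2 dilutions in biological duplicates, integration spanned 0–8 h for wild type and 1–9 h for deletion strains, and wells under 10% of the median growth value were dropped. The score is the Z-transformed residual of growth-normalised luminescence fitted against a control.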

[2] = test system: E. coli BW25113 micFp lux reporter
Method in brief: as §1

[3] = test system: E. coli BW25113 ompFp lux reporter
Method in brief: as §1

[4] = test system: E. coli BW25113 robp lux reporter
Method in brief: as §1

[5] = test system: E. coli BW25113 soxSp lux reporter
Method in brief: as §1

[6] = test system: E. coli BW25113 tolCp lux reporter
Method in brief: as §1

[7] = 0.063 µg/ml, genetic background: wild type
[8] = 0.063 µg/ml, genetic background: ΔmarA
[9] = 0.063 µg/ml, genetic background: Δrob
[10] = 0.063 µg/ml, genetic background: ΔsoxS
[11] = 0.13 µg/ml, genetic background: wild type
[12] = 0.13 µg/ml, genetic background: ΔmarA
[13] = 0.13 µg/ml, genetic background: Δrob
[14] = 0.13 µg/ml, genetic background: ΔsoxS
[15] = 0.25 µg/ml, genetic background: wild type
[16] = 0.25 µg/ml, genetic background: ΔmarA
[17] = 0.25 µg/ml, genetic background: Δrob
[18] = 0.25 µg/ml, genetic background: ΔsoxS
[19] = 0.51 µg/ml, genetic background: wild type
[20] = 0.51 µg/ml, genetic background: ΔmarA
[21] = 0.51 µg/ml, genetic background: Δrob
[22] = 0.51 µg/ml, genetic background: ΔsoxS

N=C(NCCCCCCNC(=N)NC(=N)Nc1ccc(Cl)cc1)NC(=N)Nc1ccc(Cl)cc1 [Chlorhexidine]
promoter activity interaction Z-score [1, 7]: 0.528 ± 0.15
promoter activity interaction Z-score [1, 8]: 0.456 ± 1.1
promoter activity interaction Z-score [1, 9]: -0.0468 ± 0.34
promoter activity interaction Z-score [1, 10]: -0.413 ± 0.67
promoter activity interaction Z-score [1, 11]: 0.229 ± 0.18
promoter activity interaction Z-score [1, 12]: -0.312 ± 0.48
promoter activity interaction Z-score [1, 13]: -0.0734 ± 0.14
promoter activity interaction Z-score [1, 14]: 0.339 ± 0.46
promoter activity interaction Z-score [1, 15]: 0.27 ± 0.26
promoter activity interaction Z-score [1, 16]: -0.147 ± 0.57
promoter activity interaction Z-score [1, 17]: 0.135 ± 0.15
promoter activity interaction Z-score [1, 18]: 0.108 ± 0.19
promoter activity interaction Z-score [1, 19]: -0.0541 ± 0.33
promoter activity interaction Z-score [1, 20]: 0.0169 ± 0.15
promoter activity interaction Z-score [1, 21]: 0.0299 ± 0.11
promoter activity interaction Z-score [1, 22]: 0.236 ± 0.23
promoter activity interaction Z-score [2, 7]: -0.138 ± 0.035
promoter activity interaction Z-score [2, 8]: 0.119 ± 0.018
promoter activity interaction Z-score [2, 9]: -0.0387 ± 0.0014
promoter activity interaction Z-score [2, 10]: -0.423 ± 0.21
promoter activity interaction Z-score [2, 11]: -0.207 ± 0.061
promoter activity interaction Z-score [2, 12]: -0.0564 ± 0.12
promoter activity interaction Z-score [2, 13]: -0.0382 ± 0.027
promoter activity interaction Z-score [2, 14]: -0.0137 ± 0.079
promoter activity interaction Z-score [2, 15]: 0.112 ± 0.098
promoter activity interaction Z-score [2, 16]: -0.0647 ± 0.035
promoter activity interaction Z-score [2, 17]: -0.172 ± 0.038
promoter activity interaction Z-score [2, 18]: -0.0807 ± 0.32
promoter activity interaction Z-score [2, 19]: -0.4228 ± 0.0029
promoter activity interaction Z-score [2, 20]: -0.153 ± 0.15
promoter activity interaction Z-score [2, 21]: -0.204 ± 0.03
promoter activity interaction Z-score [2, 22]: 0.196 ± 0.032
promoter activity interaction Z-score [3, 7]: 0.348 ± 0.12
promoter activity interaction Z-score [3, 8]: 0.307 ± 0.032
promoter activity interaction Z-score [3, 9]: 0.502 ± 0.096
promoter activity interaction Z-score [3, 10]: 0.129 ± 0.63
promoter activity interaction Z-score [3, 11]: 0.528 ± 0.026
promoter activity interaction Z-score [3, 12]: -0.185 ± 0.099
promoter activity interaction Z-score [3, 13]: 0.2991 ± 0.00077
promoter activity interaction Z-score [3, 14]: 0.714 ± 0.18
promoter activity interaction Z-score [3, 15]: 0.176 ± 0.12
promoter activity interaction Z-score [3, 16]: 0.161 ± 0.18
promoter activity interaction Z-score [3, 17]: 0.332 ± 0.15
promoter activity interaction Z-score [3, 18]: 0.376 ± 0.19
promoter activity interaction Z-score [3, 19]: 0.552 ± 0.14
promoter activity interaction Z-score [3, 20]: 0.909 ± 0.66
promoter activity interaction Z-score [3, 21]: 0.866 ± 0.037
promoter activity interaction Z-score [3, 22]: 1.02 ± 0.32
promoter activity interaction Z-score [4, 7]: 0.375 ± 0.078
promoter activity interaction Z-score [4, 8]: 0.214 ± 0.35
promoter activity interaction Z-score [4, 9]: 0.423 ± 0.27
promoter activity interaction Z-score [4, 10]: 0.406 ± 0.057
promoter activity interaction Z-score [4, 11]: 0.674 ± 0.55
promoter activity interaction Z-score [4, 12]: -0.0996 ± 0.54
promoter activity interaction Z-score [4, 13]: 0.374 ± 0.39
promoter activity interaction Z-score [4, 14]: 0.814 ± 0.61
promoter activity interaction Z-score [4, 15]: 0.416 ± 0.24
promoter activity interaction Z-score [4, 16]: -0.53 ± 0.44
promoter activity interaction Z-score [4, 17]: 0.48 ± 0.31
promoter activity interaction Z-score [4, 18]: 0.422 ± 0.89
promoter activity interaction Z-score [4, 19]: -0.214 ± 0.33
promoter activity interaction Z-score [4, 20]: 0.504 ± 0.37
promoter activity interaction Z-score [4, 21]: 0.258 ± 0.6
promoter activity interaction Z-score [4, 22]: 0.18 ± 0.19
promoter activity interaction Z-score [5, 7]: -0.0504 ± 0.14
promoter activity interaction Z-score [5, 8]: 0.0857 ± 0.028
promoter activity interaction Z-score [5, 9]: 0.21 ± 0.1
promoter activity interaction Z-score [5, 10]: 0.0523 ± 0.26
promoter activity interaction Z-score [5, 11]: 0.0248 ± 0.062
promoter activity interaction Z-score [5, 12]: 0.0401 ± 0.18
promoter activity interaction Z-score [5, 13]: -0.0238 ± 0.042
promoter activity interaction Z-score [5, 14]: 0.276 ± 0.16
promoter activity interaction Z-score [5, 15]: 0.0242 ± 0.039
promoter activity interaction Z-score [5, 16]: 0.138 ± 0.13
promoter activity interaction Z-score [5, 17]: 0.236 ± 0.22
promoter activity interaction Z-score [5, 18]: 0.165 ± 0.005
promoter activity interaction Z-score [5, 19]: -0.166 ± 0.08
promoter activity interaction Z-score [5, 20]: 0.198 ± 0.063
promoter activity interaction Z-score [5, 21]: -0.014 ± 0.063
promoter activity interaction Z-score [5, 22]: -0.0376 ± 0.072
promoter activity interaction Z-score [6, 7]: 0.313 ± 0.44
promoter activity interaction Z-score [6, 8]: 0.0546 ± 1.2
promoter activity interaction Z-score [6, 9]: 0.212 ± 0.98
promoter activity interaction Z-score [6, 10]: 0.135 ± 0.81
promoter activity interaction Z-score [6, 11]: 0.112 ± 0.076
promoter activity interaction Z-score [6, 12]: -0.214 ± 1.4
promoter activity interaction Z-score [6, 13]: -0.155 ± 0.64
promoter activity interaction Z-score [6, 14]: 0.18 ± 2
promoter activity interaction Z-score [6, 15]: -0.564 ± 0.81
promoter activity interaction Z-score [6, 16]: -0.365 ± 0.86
promoter activity interaction Z-score [6, 17]: 0.568 ± 0.35
promoter activity interaction Z-score [6, 18]: 0.574 ± 0.065
promoter activity interaction Z-score [6, 19]: -0.539 ± 0.4
promoter activity interaction Z-score [6, 20]: 0.431 ± 0.064
promoter activity interaction Z-score [6, 21]: -0.613 ± 0.62
promoter activity interaction Z-score [6, 22]: 0.378 ± 0.96
